Screening data from PubChem BioAssay.
The list is not random: actives were taken first. Their share in the collection is about 4.7%.
Calb FLC: affects C. albicans growth with fluconazole; AID 1979; hit rate 0.57% among 300,000; growth inhibition, % (no concentration beside the values); C. albicans CaCi-2 (fluconazole-resistant clinical isolate) + fluconazole, Alamar Blue growth, 48 h;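 active = growth inhibition above about 58% in most replicates, limit read from the data, passing the limit was not always enough; inconclusive = exactly half the replicates above a set limit; inactive = most replicates below a set limit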;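 also: all wells also contain fluconazole at 8 µg/ml as a sub-toxic cotreatment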
tim23-1 inh: growth inhibitors of tim23-1 mutant yeast; S. cerevisiae tim23-1 growth, BacTiter-Glo luminescence, 24 h; hit rate 1.3% among 330,000; inhibition, % at 20 µM;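 active = growth inhibition of the mutant yeast at or above 50%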;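 also: temperature-sensitive mutant grown at 25 °C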
PfHsp90 set2: reduces growth (ATP signal) of yeast expressing P. falciparum Hsp90 | S. cerevisiae expressing PfHsp90, BacTiter-Glo ATP, 48 h; yeast lacking PDR1 and PDR3 efflux regulators | AID 504621 | hit rate 0.32% among 310,000 | inhibition, % at 9.4 µM;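 active = every replicate shows inhibition above about 80%, whatever the replicate mean, limit read from the data; inconclusive = mean inhibition reaches the set limit but some replicate falls short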
TIM10 inh: TIM10 yeast growth inhibition | S. cerevisiae TIM10 strain growth, BacTiter-Glo luminescence, 24 h | inhibition, % at 10 µM | hit rate 1.4% among 330,000;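 active = inhibition of 40% or more at the single tested concentration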;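 also: wild-type TIM10 isogenic control strain grown at permissive 25 °C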
tim10-1 inh: inhibits growth of tim10-1 mutant yeast; AID 463190; hit rate 2.2% among 330,000; S. cerevisiae tim10-1 ts strain growth, BacTiter-Glo, 24 h; inhibition, % at 20 µM;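 active = inhibition of at least 40%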;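 also: mutant grown at 25 °C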
SKKanGAS inh: inhibitors of SKKanGAS S. pyogenes growth in kanamycin (SK-promoter or general growth effect) | inhibition, % at 7.5 µM | hit rate 1.3% among 300,000 | BacTiter-Glo, 6 h;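 active = mean replicate score, as percent of positive control median, at least 50; inconclusive = mean below 50 but one replicate at or above 50; inactive = mean and every replicate below 50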;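 also: strain carries kanamycin resistance gene driven by streptokinase promoter and grows in 40 µg/ml kanamycin; loss of luminescence reflects streptokinase promoter inhibition or plain growth inhibition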
tim10-1 confirm: confirmation of tim10-1 mutant yeast growth inhibitors; inhibition, % at 20 µM; S. cerevisiae tim10-1 ts strain growth, BacTiter-Glo, 24 h; hit rate 56% among 7,400; shares compounds with tim10-1 inh;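 active = inhibition of yeast growth at or above a set limit in either of two repeat tests at 20 µM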;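 also: tim10-1 mutant grown at permissive 25 °C to find synthetic lethal compounds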
TIM10 conf: confirmation of TIM10 yeast growth inhibitors; hit rate 63% among 4,600; S. cerevisiae tim10 strain growth, BacTiter-Glo luminescence, 24 h; shares compounds with TIM10 inh; inhibition, % at 10 µM; AID 463215;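 active = inhibition of yeast growth at or above a set limit in either of two replicates at 10 µM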; also: this counterscreen used the strain with wild-type TIM10
tim23-1 conf: tim23-1 yeast growth inhibition, confirmed. shares compounds with tim23-1 inh. S. cerevisiae tim23-1 growth, BacTiter-Glo luminescence, 24 h. inhibition, % at 20 µM. hit rate 83% among 4,400. AID 463218;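 active = inhibition above about 39% in either of two replicate wells at 20 µM, limit read from the data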;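 also: temperature-sensitive tim23-1 mutant grown at 25 °C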
Each line names hits and unclear results; the compound was inactive in the other large screens (follow-up assays come after a bar, where shown).

CC(C)COC(=O)C(C#N)c1nc2ccccc2nc1N1CCN(Cc2ccccc2)CC1 (stereo not drawn)	tim23-1 inh 51.4, tim10-1 inh 42.1 | tim10-1 confirm inactive | tim23-1 conf inactive
Fc1cccc(NC(=S)NCc2ccc(Cl)cc2)c1	none
CCc1ccc(-c2cc(C)no2)cc1S(=O)(=O)NCCc1ccc(OC)c(OC)c1	none
NNC(=O)/C(=N/Nc1ccccc1)S(=O)(=O)c1ccc(Cl)cc1	tim23-1 inh 69, tim10-1 inh 56, SKKanGAS inh 74 | tim10-1 confirm 49 | tim23-1 conf 59
COc1cc(/C=N/NC(=S)NC2CC3CC2C2C=CCC32)ccc1O (stereo not drawn)	Calb FLC inconclusive, tim23-1 inh 75, tim10-1 inh 53 | tim10-1 confirm 42 | tim23-1 conf 62
COc1ccc(S(=O)(=O)N2CCCCCC2)cc1C(=O)Nc1ccc(C(=O)N(C)C)cc1	none (no result: Calb FLC, PfHsp90 set2, SKKanGAS inh)
CC(C)CN(C(=O)c1ccc(Br)o1)C1CCS(=O)(=O)C1 (stereo not drawn)	none
COc1ccc(CCN(C)C(=O)c2cc(S(=O)(=O)N3CCCCC3)ccc2Cl)cc1OC	none (no result: PfHsp90 set2)
CC1=NN(C(N)=S)C(=O)C1N=Nc1cccc(Cl)c1C (stereo not drawn)	tim23-1 inh 56.6, tim10-1 inh 42.9 | tim10-1 confirm 43.5 | tim23-1 conf 62.0
COc1ccc(NCc2nc3ccccc3n2CCOc2ccccc2)cc1	tim23-1 inh 77, tim10-1 inh 49 | tim10-1 confirm 40 | tim23-1 conf 81
Cc1c(Cl)cccc1NC(=O)Nc1cc(C(C)(C)C)on1	tim23-1 inh 59, tim10-1 inh 59 | tim10-1 confirm 26 | tim23-1 conf 45
CC(=O)c1ccc(-c2ccc(-c3cc(=O)oc4c(C(C)C)ccc(C)c34)cc2)cc1	none (no result: Calb FLC, SKKanGAS inh)
COc1ccc(C(=O)O/N=C(\N)c2ccc(OC)c(OC)c2)cc1	tim23-1 inh 53.5, TIM10 inh 49.3, tim10-1 inh 72.8 | tim10-1 confirm 78.0 | TIM10 conf 40.4 | tim23-1 conf 64.5
CC(C)(C)c1ccc(NC(=O)N2CCCN(c3ccc([N+](=O)[O-])cn3)CC2)cc1	tim23-1 inh 60.7, TIM10 inh 43.1, tim10-1 inh 43.1 | tim10-1 confirm 50.0 | TIM10 conf 42.2 | tim23-1 conf 56.7
Cc1ccc(-n2nc3c(c2NC(=O)c2cc4ccccc4o2)CS(=O)(=O)C3)cc1	tim23-1 inh 51, tim10-1 inh 40 | tim10-1 confirm inactive | tim23-1 conf 47
Cc1ccc(OCC(=O)N(Cc2ccco2)c2c(N)n(Cc3ccccc3)c(=O)[nH]c2=O)cc1C	none (no result: Calb FLC, PfHsp90 set2, SKKanGAS inh)
COc1ccc(N(C(=O)c2ccncc2)S(=O)(=O)c2ccc(F)cc2)cc1	none (no result: PfHsp90 set2)
COc1ccc(CCNC(=S)NC(=O)c2ccccc2)cc1OC	tim23-1 inh 55.8, TIM10 inh 53.1, tim10-1 inh 48.1 | tim10-1 confirm 39.2 | TIM10 conf 31.1 | tim23-1 conf 43.9
CCOc1ccc(N(CC(=O)Nc2ccc(C)c(C)c2)S(C)(=O)=O)cc1	none
CCCSc1nsc(NC(=O)CC)n1	none
CCOC(=O)c1c(C)sc2c1N(C(=O)CCl)c1cc(Cl)ccc1S2	tim23-1 inh 61, tim10-1 inh 43 (no result: PfHsp90 set2) | tim10-1 confirm 43 | tim23-1 conf 50
Cc1ccc(C(=O)O/N=C(\N)Cc2cccs2)cc1[N+](=O)[O-]	tim23-1 inh 88, TIM10 inh 83, tim10-1 inh 43 | tim10-1 confirm 67 | TIM10 conf 85 | tim23-1 conf 83
CC1=CC(C)(C)N(C(=O)CN2C(=O)c3ccccc3C2=O)c2ccccc21	tim23-1 inh 60, TIM10 inh 40, tim10-1 inh 43 | tim10-1 confirm inactive | TIM10 conf inactive | tim23-1 conf 51
COc1ccc(-c2cc3nc(C)n(N)c(=O)c3s2)cc1	tim23-1 inh 69, PfHsp90 set2 inconclusive, TIM10 inh 58, tim10-1 inh 65, SKKanGAS inh 88 | tim10-1 confirm 66 | TIM10 conf 48 | tim23-1 conf 68
Cc1c(C(=O)N2CCN(c3ccccc3F)CC2)sc2nc(-c3ccccc3)cn12	tim23-1 inh 53, TIM10 inh 54, tim10-1 inh 54 | tim10-1 confirm 54 | TIM10 conf 51 | tim23-1 conf 75
Cc1cccc(NC(=O)c2ccc([N+](=O)[O-])o2)c1C	tim23-1 inh 50, TIM10 inh 56, tim10-1 inh 62 | tim10-1 confirm 61 | TIM10 conf 42 | tim23-1 conf 39
CC1Cc2ccccc2N1C(=O)CN1CCC(n2nnc3cc(C(F)(F)F)ccc32)CC1 (stereo not drawn)	tim23-1 inh 50.1, tim10-1 inh 41.3 | tim10-1 confirm 37.5 | tim23-1 conf 42.1
CCOC(=O)C1=C(SCC)c2cc3c(n2C1=O)CCCC3	tim23-1 inh 59, TIM10 inh 59, tim10-1 inh 65 (no result: Calb FLC, SKKanGAS inh) | tim10-1 confirm 48 | TIM10 conf inactive | tim23-1 conf 61
Cc1nc2c(ccc3nc(NC(=O)Cc4cccc5ccccc45)sc32)s1	tim23-1 inh 60, tim10-1 inh 55 | tim10-1 confirm 37 | tim23-1 conf 64
COc1ccc(OC)c(NC(=O)NCCc2c[nH]c3ccccc23)c1	none
CC(SC(C)C(=O)NN=Cc1cccc(Cl)c1)C(=O)NN=Cc1cccc(Cl)c1 (stereo not drawn)	none (no result: Calb FLC, tim23-1 inh, TIM10 inh, tim10-1 inh, SKKanGAS inh)
O=C(CNc1ccc(Br)cc1)NC(=O)NC1CCCCC1	tim23-1 inh 59.3, tim10-1 inh 48.1 (no result: Calb FLC, SKKanGAS inh) | tim10-1 confirm 36.8 | tim23-1 conf inactive
CCCOc1ccccc1/C=C(\C#N)C(=O)Nc1cccnc1	tim23-1 inh 85, TIM10 inh 54, tim10-1 inh 73 | tim10-1 confirm 48 | TIM10 conf 46 | tim23-1 conf 71
COc1ccc(C(CNC(=O)COc2ccc(Cl)c(C)c2)N2CCCCC2)cc1 (stereo not drawn)	none
COc1ccccc1C/C(N)=N/OC(=O)c1ccc(C)c([N+](=O)[O-])c1	tim23-1 inh 75, TIM10 inh 86, tim10-1 inh 69 | tim10-1 confirm 43 | TIM10 conf 86 | tim23-1 conf 42
Cc1ccc(-c2cc(C(=O)Nc3cc(C)ccc3C)[nH]n2)c(O)c1	none
O=C1CCCCC1Nc1ccc2ccccc2c1 (stereo not drawn)	none (no result: Calb FLC, tim23-1 inh, TIM10 inh, tim10-1 inh, SKKanGAS inh)
CCCCNC(=S)Nc1ccc(Oc2ccccc2)cc1	none
